# Test results: the supplement of paper PMC3342239
# Counter-ions that a name gives are not always drawn.
# Test system: Saccharomyces cerevisiae
# Assay: fraction of cells in G1 phase (DNA content, flow cytometry); higher = more cells with unreplicated DNA (G1 delay)
# Conditions: temperature: 30 C; YPD; BY4741 PDR5+ SNQ2+; drug added to: actively dividing cells; 4.33 h
# Method: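 S. cerevisiae cultures in YPD at 30°C were treated with each drug of the Enzo FDA-approved library at 20 µg/ml (final µM given per drug). Cells were fixed after 6–7 h (S1) or 6 h (S2), or after 4.33 h for BY4741 (S3), then stained with SYTOX Green. %G1 is the Dean-Jett-Fox G1 peak area divided by the G1+G2/M peak areas, written as a fraction and averaged over at least two independent experiments. DMSO reference: mean ~0.49; >0.60 is called High G1 and <0.3876 Low G1. Scale: lower means mitotic delay.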
row,SMILES,fraction of cells in G1 phase
1,CC(=O)OCC1OC([S-])C(OC(C)=O)C(OC(C)=O)C1OC(C)=O.CC[PH+](CC)CC.[Au+] (stereo not given) [Auranofin] (29.4771 µM),0.52
2,Fc1ccc([C@@H]2CCNC[C@H]2COc2ccc3c(c2)OCO3)cc1 [Paroxetine HCl] (60.7211 µM),0.468
3,CC(=O)[C@H]1CC[C@H]2[C@@H]3CCC4=CC(=O)CC[C@]4(C)[C@H]3CC[C@]12C [Progesterone] (63.5987 µM),0.501
4,O=C(CCCN1CCC(O)(c2ccc(Cl)cc2)CC1)c1ccc(F)cc1 [Haloperidol HCl] (53.2093 µM),0.462
5,COc1c(N2CCNC(C)C2)c(F)cc2c(=O)c(C(=O)O)cn(C3CC3)c12 (stereo not given) [Gatifloxacin] (53.276 µM),0.391

# Same assay, conditions: temperature: 30 C; YPD; JTY2953 pdr5 snq2 (sensitized); drug added to: actively dividing cells; 6 h
row,SMILES,fraction of cells in G1 phase
1,Clc1ccc(COC(Cn2ccnc2)c2ccc(Cl)cc2Cl)c(Cl)c1 (stereo not given) [Miconazole] (48.0611 µM),0.467
2,CC(=O)OCC1OC([S-])C(OC(C)=O)C(OC(C)=O)C1OC(C)=O.CC[PH+](CC)CC.[Au+] (stereo not given) [Auranofin] (29.4771 µM),0.959
3,COc1cccc2c1C(=O)c1c(O)c3c(c(O)c1C2=O)C[C@@](O)(C(=O)CO)C[C@@H]3O[C@H]1C[C@H](N)[C@H](O)[C@H](C)O1 [Doxorubicin HCl] (34.4828 µM),0.618
4,COC(=O)C1=C(C)NC(C)=C(C(=O)OCCCN2CCC(c3ccccc3)(c3ccccc3)CC2)[C@H]1c1cccc([N+](=O)[O-])c1 [Niguldipine HCl] (30.9502 µM),0.389
5,CC(=O)[C@H]1CC[C@H]2[C@@H]3CCC4=CC(=O)CC[C@]4(C)[C@H]3CC[C@]12C [Progesterone] (63.5987 µM),0.693
6,O=C(CCCN1CCC(O)(c2ccc(Cl)cc2)CC1)c1ccc(F)cc1 [Haloperidol HCl] (53.2093 µM),0.762
7,O=C1Nc2ccc(Cl)cc2[C@@](C#CC2CC2)(C(F)(F)F)O1 [Efavirenz] (63.355 µM),0.4

# Same assay, conditions: temperature: 30 C; YPD; JTY2953 pdr5 snq2 (sensitized); drug added to: cultures diluted from stationary phase; 6-7 h
row,SMILES,fraction of cells in G1 phase
1,CN(C)c1ccc(O)c2c1C[C@H]1C[C@H]3[C@H](N(C)C)C(=O)C(C(N)=O)=C(O)[C@@]3(O)C(=O)C1=C2O [Minocycline HCl] (43.717 µM),0.51
2,Nc1ncnc2c1ncn2[C@@H]1O[C@H](CO)[C@@H](O)[C@@H]1O [Vidarabine] (74.8374 µM),0.481
3,CS(=O)(=O)c1ccc(C2=C(c3ccccc3)C(=O)OC2)cc1 [Rofecoxib] (63.6208 µM),0.536
4,CC(C)OC(=O)CCC/C=C\C[C@@H]1[C@@H](CC[C@@H](O)CCc2ccccc2)[C@H](O)C[C@@H]1O [Latanoprost] (46.2315 µM),0.528
5,Clc1ccc(COC(Cn2ccnc2)c2ccc(Cl)cc2Cl)c(Cl)c1 (stereo not given) [Miconazole] (48.0611 µM),0.869
6,"O=C(O)Cc1ccccc1Nc1c(Cl)cccc1Cl [Diclofenac, Na] (67.5321 µM)",0.473
7,CC(=O)OCC1OC([S-])C(OC(C)=O)C(OC(C)=O)C1OC(C)=O.CC[PH+](CC)CC.[Au+] (stereo not given) [Auranofin] (29.4771 µM),0.709
8,Fc1ccc([C@@H]2CCNC[C@H]2COc2ccc3c(c2)OCO3)cc1 [Paroxetine HCl] (60.7211 µM),0.387
9,COc1cccc2c1C(=O)c1c(O)c3c(c(O)c1C2=O)C[C@@](O)(C(=O)CO)C[C@@H]3O[C@H]1C[C@H](N)[C@H](O)[C@H](C)O1 [Doxorubicin HCl] (34.4828 µM),0.64
10,C[C@]12CCC(=O)C=C1CC[C@@H]1[C@@H]2[C@@H](O)C[C@@]2(C)[C@H]1CC[C@]2(O)C(=O)CO [Hydrocortisone] (55.1769 µM),0.483
11,"C[C@H](CCC(=O)NCCS(=O)(=O)O)[C@H]1CC[C@H]2[C@@H]3[C@H](O)C[C@@H]4C[C@H](O)CC[C@]4(C)[C@H]3C[C@H](O)[C@]12C [Taurocholic acid, sodium salt hydrate] (38.7811 µM)",0.491
12,C[C@H]1c2cccc(O)c2C(O)=C2C(=O)[C@]3(O)C(O)=C(C(N)=O)C(=O)[C@@H](N(C)C)[C@@H]3[C@@H](O)[C@@H]21 [Doxycycline HCl] (44.9999 µM),0.53
13,COc1ccc(C2CNC(=O)C2)cc1OC1CCCC1 (stereo not given) [Rolipram] (72.6347 µM),0.497
14,COC(=O)C1=C(C)NC(C)=C(C(=O)OCCCN2CCC(c3ccccc3)(c3ccccc3)CC2)[C@H]1c1cccc([N+](=O)[O-])c1 [Niguldipine HCl] (30.9502 µM),0.684
15,Nc1cc(-c2ccncc2)c[nH]c1=O [Amrinone] (106.838 µM),0.474
16,Nc1c(Br)cc(Br)cc1CN[C@H]1CC[C@H](O)CC1 [Ambroxol] (52.8948 µM),0.529
17,CC(=O)[C@H]1CC[C@H]2[C@@H]3CCC4=CC(=O)CC[C@]4(C)[C@H]3CC[C@]12C [Progesterone] (63.5987 µM),0.607
18,COc1ccc(CC2c3cc(OC)c(OC)cc3CC[N+]2(C)CCC(=O)OCCCCCOC(=O)CC[N+]2(C)CCc3cc(OC)c(OC)cc3C2Cc2ccc(OC)c(OC)c2)cc1OC (stereo not given) [Atracurium besylate] (21.5246 µM),0.474
19,Cc1cn([C@H]2C[C@H](N=[N+]=[N-])[C@@H](CO)O2)c(=O)[nH]c1=O [3'-azido-3'-deoxythymidine] (74.8374 µM),0.488
20,CN1[C@@H](CC(=O)c2ccccc2)CCC[C@H]1C[C@H](O)c1ccccc1 [Lobeline] (59.2652 µM),0.525
21,O=C(CCCN1CCC(O)(c2ccc(Cl)cc2)CC1)c1ccc(F)cc1 [Haloperidol HCl] (53.2093 µM),0.617
22,C=C(CC)C(=O)c1ccc(OCC(=O)O)c(Cl)c1Cl [Ethacrynic acid] (65.9752 µM),0.513
23,COc1c(N2CCNC(C)C2)c(F)cc2c(=O)c(C(=O)O)cn(C3CC3)c12 (stereo not given) [Gatifloxacin] (53.276 µM),0.335
24,O=C1Nc2ccc(Cl)cc2[C@@](C#CC2CC2)(C(F)(F)F)O1 [Efavirenz] (63.355 µM),0.879
25,CN1CCN(C2=Nc3cc(F)ccc3Cc3ccccc32)CC1 [Fluperlapine] (64.6434 µM),0.512
26,CN(C)CCCOc1nn(Cc2ccccc2)c2ccccc12 [Benzydamine] (64.6382 µM),0.48
27,Cc1nc2n(c(=O)c1CCN1CCC(c3noc4cc(F)ccc34)CC1)CCCC2 [Risperidone] (48.7216 µM),0.472
28,COc1ccccc1N1CCN(CC(O)COc2cccc3ccccc23)CC1 (stereo not given) [Naftopidil 2HCl] (50.9551 µM),0.564
